The values that follow come from PubChem BioAssay (EPA / NIEHS).

Results filed as inconclusive are left out. Active and inactive are the calls of the source. How the source made its calls: active means hit-call score of the fitted dose curve at least 0.9, where 1 is the maximum; inconclusive means response in the unintended direction; inactive means score below 0.9.

This assay can be described thus: Tanguay_ZF_120hpf_SWIM_legacy: (Legacy) Oregon State University Tanguay Lab 120 Hour Post-fertilization zebrafish Assay for Swim Bladder Malformation (AID 2283654).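 Further: swim bladder malformation in each larva scored yes or no under brightfield.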 As for the experimental part:
Tanguay_ZF_120hpf_legacy is a whole embryo, multiplexed endpoint assay using zebrafish larvae exposed for 120 hours post fertilization on a 96-well plate.Tanguay_ZF_120hpf_SWIM_legacy is one of one assay component(s) measured or calculated from the Tanguay_ZF_120hpf_legacy assay. It is designed to make measurements of zebrafish development as detected with brightfield microscopy of developing zebrafish embryos.Data from the assay component Tanguay_ZF_120hpf_SWIM_legacy was analyzed into 1 assay endpoints. This assay endpoint, Tanguay_ZF_120hpf_SWIM_legacy, was analyzed in the positive analysis fitting direction relative to DMSO as the negative control and baseline of activity. Using a type of morphology reporter, gain-of-signal activity can be used to understand changes in developmentals as they relate to the whole embryo. To generalize the intended target to other relatable targets, this assay endpoint is annotated to the zebrafish development intended target family, where the subfamily is swim bladder morphogenesis.
Zebrafish husbandry: Tropical 5D wild-type adult zebrafish were housed in at an approximate density of 1000 per 100 gallon tank at the Sinnhuber Aquatic Research Laboratory, Oregon State University, Corvallis, OR. Each tank was kept at standard laboratory conditions of 28C on a 14-h light/10-h dark photoperiod in fish water consisting of reverse osmosis water supplemented with a commercially available salt (Instant Ocean). Spawning funnels were placed into the tanks the night prior, and embryos were collected and staged. To increase bioavailability, the chorion was enzymatically removed using pronase (63.6mg/ml, >/= 3.5U/mg, Sigma-Aldrich: P5147) at 4 hours post fertilization (hpf) using a custom automated dechorionator.Chemical exposures: Six hpf dechorionated embryos were placed 1 embryo per well in a 96-well plate prefilled with 90 ul of EM using automated embryo placement systems (AEPS). Ten microliters of each row of dilution plate 2 was added to 2 exposure plates. The final DMSO concentration used was 0.64% (vol/vol). Thirty-two embryos were also exposed to 5uM trimethyltin chloride (positive control). Plates were sealed to prevent evaporation and foil covered to reduce light exposure and kept in a 28C incubator. Embryos were statically exposed until 120 hpf. At 24 hpf, embryos were assessed for photomotor response using a custom photomotor response analysis tool (PRAT) and for developmental toxicity endpoints (MO24: mortality at 24 hpf, DP: developmental progression, SM: spontaneous movement, and NC: notochord distortion). At 120 hpf, locomotor activity was measured using Viewpoint Zebralab and assessed for 18 endpoints. Zebrafish acquisition and analysis program (ZAAP), a custom program designed to inventory, acquire, and manage zebrafish data, was used to collect developmental endpoints as either present or absent (i.e., binary responses were recorded). If mortality occurred for an embryo (at either 24 or 120 hpf), the non-mortality endpoints were not measured.
Regarding `CC(COc1ccc(Oc2ccccc2)cc1)Oc1ccccn1` (stereo not given), the result was inactive.

`C#CCC1=C(C)C(OC(=O)C2C(C=C(C)C)C2(C)C)CC1=O` (stereo not given): the compound was called inactive.

Consider `Cc1cc(C2CC2)nc(Nc2ccccc2)n1`, for which the result was inactive.

For the compound `O=[N+]([O-])c1cc(C(F)(F)F)c(Cl)c([N+](=O)[O-])c1Nc1ncc(C(F)(F)F)cc1Cl`, the outcome was inactive.

In the case of `CC(Oc1cccc(Cl)c1)C(=O)O` (stereo not given), the result was inactive.

Broadly, the AC50 is the concentration at which the activity in the assay is half-maximal. For the compound `COc1ccc(C(=CC(=O)N2CCOCC2)c2ccc(Cl)cc2)cc1OC`, the AC50 was 63.3 µM (active).

With `CCOP(=O)(SC(C)CC)N1CCSC1=O` (stereo not given), the compound was classed as inactive.

In the case of `COP(=O)(NC(C)=O)SC` (stereo not given), the compound was called inactive.

As to `CCc1cccc(CC)c1N(COC)C(=O)CCl`, the result was inactive.

For `CSC1=N[C@@](C)(c2ccccc2)C(=O)N1Nc1ccccc1`, the call was inactive.

As for `CCC(=O)Nc1ccc(Cl)c(Cl)c1`, the call was inactive.

As to `CC(=NC#N)N(C)Cc1ccc(Cl)nc1`, the compound was classed as inactive.

Regarding `CSc1nnc(C(C)(C)C)c(=O)n1N`, the compound was called inactive.

Take `CC(C)=CC1C(C(=O)OCN2C(=O)C3=C(CCCC3)C2=O)C1(C)C` (stereo not given): the call was inactive.

For `CCCOCC(=Nc1ccc(Cl)cc1C(F)(F)F)n1ccnc1`, the outcome was inactive.

In the case of `CCOP(=S)(OCC)Oc1ccc2c(C)c(Cl)c(=O)oc2c1`, the compound was classed as inactive.

On to `CON=C(C(=O)OC)c1ccccc1CON=C(C)c1cccc(C(F)(F)F)c1`, for which the compound was classed as inactive.

Take `Cc1nn(-c2cc(NS(C)(=O)=O)c(Cl)cc2Cl)c(=O)n1C(F)F`: the result was inactive.

Regarding `CCOC(=O)CC(SP(=O)(OC)OC)C(=O)OCC` (stereo not given), the compound was classed as inactive.

For the compound `COc1cc(OC)nc(Sc2cccc(Cl)c2C(=O)O)n1`, the compound was called inactive.

As to `O=c1ccc(=O)[nH][nH]1`, the call was inactive.

`CC(C)N(C(=O)SCC(Cl)=C(Cl)Cl)C(C)C`: the compound was classed as inactive.

For `O=C(O)c1cc(Oc2ccc(C(F)(F)F)cc2Cl)ccc1[N+](=O)[O-]`, the outcome was inactive.

Consider `CCc1cccc(C)c1N(C(=O)CCl)C(C)COC` (stereo not given), for which the result was inactive.

On to `Nc1nc(N)nc(NC2CC2)n1`, for which the outcome was inactive.

`CC[C@H](C)[C@H]1O[C@]2(C=C[C@@H]1C)C[C@@H]1C[C@@H](C/C=C(\C)[C@@H](O[C@H]3C[C@H](OC)[C@@H](O[C@H]4C[C@H](OC)[C@@H](NC)[C@H](C)O4)[C@H](C)O3)[C@@H](C)/C=C/C=C3\CO[C@@H]4[C@H](O)C(C)=C[C@@H](C(=O)O1)[C@]34O)O2`: the compound was called inactive.

As for `CCCCOC(=O)c1ccccc1C(=O)O`, the result was inactive.

On to `CCOP(=O)(NC(C)C)Oc1ccc(SC)c(C)c1` (stereo not given), for which the outcome was inactive.

On to `C[Si](Cn1cncn1)(c1ccc(F)cc1)c1ccc(F)cc1`, for which the call was inactive.

Turning to `CCOP(=S)(Oc1cnc(C(C)(C)C)nc1)OC(C)C` (stereo not given), the outcome was inactive.

Regarding `CCOP(=S)(OCC)SCCSCC`, the compound was called inactive.

In the case of `CCOP(=S)(OCC)Oc1ccc([N+](=O)[O-])cc1`, the outcome was inactive.

On to `COc1cccc(C(=O)NN(C(=O)c2cc(C)cc(C)c2)C(C)(C)C)c1C`, for which the result was inactive.

Regarding `CCC(=NOC/C=C/Cl)C1=C(O)CC(C2CCOCC2)CC1=O` (stereo not given), the result was inactive.

As to `C#CC(C)(C)NC(=O)c1cc(Cl)cc(Cl)c1`, the compound was called inactive.

Take `CCC(CC)Nc1c([N+](=O)[O-])cc(C)c(C)c1[N+](=O)[O-]`: the compound was called inactive.

For `CCNc1nc(Cl)nc(NC(C)(C)C#N)n1`, the result was inactive.

With `C[N+]1(C)CCCCC1`, the compound was classed as inactive.

Regarding `CN(C)C(=O)Nc1cccc(C(F)(F)F)c1`, the outcome was inactive.

For `CCCOc1nn(C(=O)NS(=O)(=O)c2ccccc2C(=O)OC)c(=O)n1C`, the result was inactive.
